Assay outcomes (PubChem BioAssay)
TMEM16A act: TMEM16A chloride channel activators or potentiators, primary screen, cell-based, HTS | B-score at 10 µM | hit rate 0.3% among 340,000 | Anoctamin-1 (Mus musculus), Q8BHY3 | AID 623877, 2012 | HEK293 TMEM16A/YFP-H148Q/I152L, iodide quench fluorescence; stronger effect = lower value;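 active = fluorescence-ratio B-score plate-corrected deviation score at least 3 library SD below zero, with starting fluorescence score within 5 deviations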;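 also: channel opened by trigger with iodide after compound preincubation; score built on the fluorescence ratio of max minus min over baseline; more negative score means more quench and so TMEM16A activation or potentiation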
GRIN3A LBD mod: binders of NR3A ligand-binding domain, primary screen, biophysical, differential scanning fluorimetry, uHTS; Glutamate receptor ionotropic, NMDA 3A (GRIN3A) ligand-binding domain; NR3A LBD differential scanning fluorimetry, Tm shift; 0% = protein alone, 100% = glycine-bound protein; Tm shift relative to glycine control, % at 25 µM; hit rate 2.5% among 340,000; AID 1259313, 2017;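 active = melting temperature shift of at least 10% of the positive control shift, at one fixed dose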
CRFBP-R2 block: antagonists of CRF-BP/CRF-R2 complex, primary screen, cell-based, HEK293, calcium dye fluorescence, uHTS; CRF-induced calcium fluorescence; inhibition, % at 11.8 µM; hit rate 0.59% among 350,000; AID 588475, 2011;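 active = inhibition of the ligand-induced calcium signal above about 50% at the single tested concentration, limit read from the data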
CRFR2-BP ag: agonists of CRF-BP/CRF-R2 complex, primary screen, cell-based, HEK293, calcium dye fluorescence, uHTS; activation, % at 13.2 µM; hit rate 0.46% among 350,000; calcium dye fluorescence (FLIPR); percent of saturating CRF peptide response; AID 588473, 2011;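 active = activation of at least 50%, plus an integration ratio under a set limit after plate pattern correction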
TMEM16A inh: TMEM16A chloride channel inhibitors, primary screen, cell-based, HTS | normalized B-score (activity score, 25-100; higher = stronger inhibition) at 10 µM | hit rate 1.2% among 310,000 | HEK293 TMEM16A/YFP iodide influx fluorescence, ionomycin | AID 588511, 2011 | Anoctamin-1 (Mus musculus), Q8BHY3;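 active = ratio plate-corrected score three or more library SD toward inhibition, starting fluorescence score within five deviations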;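 also: score derived from kinetic fluorescence span divided by baseline fluorescence per well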
MPTP block: mitochondrial permeability transition pore inhibitors, primary screen, biochemical, isolated mouse mitochondria, absorbance; Ca2+ swelling absorbance, 30 min; AID 602449, 2012; hit rate 1.4% among 360,000; inhibition, % at 10 µM;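 active = inhibition of 50% or more, scaled per plate between neutral and stimulator controls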
TMEM16A reconf: TMEM16A chloride channel inhibitors, confirmation, cell-based, re-confirmation | HEK293 TMEM16A/YFP-H148Q, iodide quench fluorescence; ionomycin added to raise cell calcium | hit rate 39% among 2,300 | inhibition, % at 10 µM | shares compounds with TMEM16A inh;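 active = mean duplicate percent inhibition, scaled so buffer wells are 0 and the reference blocker 100, over three buffer SD above buffer mean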
TMEM16A Ca cntr: calcium mobilization in TMEM16A/YFP HEK293 cells, confirmation, counter-screen for TMEM16A inhibitor project; shares compounds with TMEM16A inh; Fluo4 calcium mobilization; calcium response (% of ionomycin), % at 10 µM; hit rate 2% among 2,300;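 active = duplicate-averaged calcium signal over 20% of the ionomycin maximum, relative to buffer baseline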;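 also: each well's signal is peak minus trough fluorescence divided by its pre-addition baseline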
YFP-HEK293 quench: iodide YFP quench changes in parental YFP-HEK293, counter-screen for TMEM16A inhibitor project, cell-based; ionomycin; shares compounds with TMEM16A inh; 2,300 tested, under 10 active; YFP ratio F(max-min)/F0 at 10 µM;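 active = yellow fluorescent protein signal ratio exceeding the buffer control mean by over 5 SD of those controls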;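 also: ratio is mean of duplicate wells from kinetic YFP trace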
ClC-1 rat inh: ClC-1 chloride channel inhibition, selectivity assay for TMEM16A inhibitor project, cell-based, voltage-dependent ClC-1 | ratio percent, % at 10 µM | shares compounds with TMEM16A inh | 2,300 tested, under 10 active | CHO ClC-1-YFP, iodide influx fluorescence quench; iodide control reads 0, buffer control 100;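 active = duplicate-mean ratio percent above the mean of iodide-only control wells, which defines zero, plus 5 of their SD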;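 also: higher percent means stronger block of ClC-1 iodide influx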
Target sequence (P35524 whole entry, looked up): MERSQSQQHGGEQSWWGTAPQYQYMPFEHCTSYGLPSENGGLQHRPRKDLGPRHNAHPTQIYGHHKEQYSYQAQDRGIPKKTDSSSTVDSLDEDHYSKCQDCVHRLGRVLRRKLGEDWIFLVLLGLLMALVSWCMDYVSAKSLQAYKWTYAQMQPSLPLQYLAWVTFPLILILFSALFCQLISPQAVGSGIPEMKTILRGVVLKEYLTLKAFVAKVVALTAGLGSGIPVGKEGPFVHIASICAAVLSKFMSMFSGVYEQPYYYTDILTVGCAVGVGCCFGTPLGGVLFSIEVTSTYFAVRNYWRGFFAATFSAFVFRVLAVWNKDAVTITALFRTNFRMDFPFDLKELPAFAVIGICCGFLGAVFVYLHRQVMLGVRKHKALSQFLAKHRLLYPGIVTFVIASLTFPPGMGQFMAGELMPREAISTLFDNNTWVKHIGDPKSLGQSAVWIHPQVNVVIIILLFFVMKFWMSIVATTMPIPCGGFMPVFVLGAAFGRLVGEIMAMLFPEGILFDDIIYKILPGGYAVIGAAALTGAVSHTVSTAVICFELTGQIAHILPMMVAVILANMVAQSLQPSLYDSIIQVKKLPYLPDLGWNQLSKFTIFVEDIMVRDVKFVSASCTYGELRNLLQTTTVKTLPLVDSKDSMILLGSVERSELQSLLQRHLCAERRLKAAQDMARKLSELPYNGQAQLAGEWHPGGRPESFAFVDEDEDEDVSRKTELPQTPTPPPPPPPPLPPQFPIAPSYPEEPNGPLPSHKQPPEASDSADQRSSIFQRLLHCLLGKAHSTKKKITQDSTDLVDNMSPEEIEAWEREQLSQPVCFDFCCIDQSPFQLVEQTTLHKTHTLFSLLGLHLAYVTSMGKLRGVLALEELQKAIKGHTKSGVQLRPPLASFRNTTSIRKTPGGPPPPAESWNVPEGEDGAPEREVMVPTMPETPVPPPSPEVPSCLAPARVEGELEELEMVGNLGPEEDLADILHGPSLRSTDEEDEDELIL
Numbers stand for hits; - = inactive; . = no result shown. In the library only some 5.1% were active in any assay of this set; here they are far more common.

SMILES	TMEM16A act	GRIN3A LBD mod	CRFBP-R2 block	CRFR2-BP ag	TMEM16A inh	MPTP block	TMEM16A reconf	TMEM16A Ca cntr	YFP-HEK293 quench	ClC-1 rat inh
COc1ccccc1/C=C1/C(=O)N(c2ccccc2)N=C1C	-	.	-	-	-	-	.	.	.	.
O=C(O)c1ccc(Cl)c(NC(=O)C2CCCN2S(=O)(=O)c2cccc3nsnc23)c1 (configuration not stated)	-	-	-	-	-	-	.	.	.	.
Cc1ccc(OCCSc2ncnc3nc[nH]c23)cc1	-	-	-	-	25	-	-	-	-	-
Cc1c(Cc2ccc3c(c2)OCO3)sc(NC(=O)c2ccccc2)c1C(N)=O	-	-	-	-	-	-	-	-	-	-
CSc1ncccc1C(=O)N1CCN(S(=O)(=O)c2ccccc2)CC1	-	-	-	-	-	-	.	.	.	.
Cc1ccc(N2CCN(CC(O)COC3CCCCC3)CC2)cc1 (configuration not stated)	-	-	-	-	25	-	-	-	-	-
N#C/C(=C\c1ccco1)C(=O)Nc1ccc(S(N)(=O)=O)cc1	-	-	-	-	-	-	.	.	.	.
Cc1cc(C)c(S(=O)(=O)/N=C2\C=C(Nc3ccc(C(=O)O)cc3)C(=O)c3ccccc32)c(C)c1	-	-	-	-	25	-	26.0%	-	-	-
CNS(=O)(=O)c1cccc(C(=O)OCc2csc(-c3ccccc3)n2)c1	-	-	-	-	-	-	.	.	.	.
CC1(C(=O)NS(=O)(=O)c2ccc(F)cc2F)CCN1C(=O)CC1CCCC1 (configuration not stated)	.	.	.	.	.	-	.	.	.	.
Oc1ccccc1-c1nc(/C=C/c2ccccc2)nn1-c1ccccc1	-	-	-	-	-	-	.	.	.	.
CC(=O)c1c[nH]c2ccc(C)cc2c1=O	-	-	-	-	100	-	-	-	-	-
Cc1ccc(OC(C)C(=O)Nc2ccncc2)cc1 (configuration not stated)	-	-	-	-	-	-	.	.	.	.
CC(C)(C)c1ccc(OCCOCCn2cnc3ccccc3c2=O)cc1	-	-	-	-	25	-	20%	-	-	-
CCCc1cc(C(=O)NNC(=S)NCc2ccccc2)cs1	-	-	-	-	100	-	-	-	-	-
CC/C(=N\NC(=O)c1nnn(-c2nonc2N)c1-c1cccs1)c1ccccc1	-	-	-	-	-	-	.	.	.	.
COC(=O)c1ccc(COc2cccc3c2CCN(Cc2cccc(C)c2)C3=O)o1	-	-	-	-	25	-	19%	-	-	-
CCOC(=O)c1csc(NC(=O)C2=COCCO2)n1	-	-	-	-	-	-	.	.	.	.
O=C(Nc1nnc([C@@H]2C[C@H](O)[C@@H](CO)O2)s1)Nc1cccc2c1CCCC2	.	.	.	.	.	-	.	.	.	.
CC1=CC(C)(C)N(S(=O)(=O)c2ccc(C)cc2)c2cc(C)ccc21	-	-	-	-	25	-	-	-	-	-
O=C(COc1ccc(S(=O)(=O)NCc2ccccc2)cc1Cl)NCC1CCCO1 (configuration not stated)	-	-	-	-	-	-	.	.	.	.
COc1ccc(C(=O)NCCC(=O)N2CCC3(CC2)NCCc2[nH]cnc23)cc1	-	-	-	-	-	-	.	.	.	.
Cc1cc(=O)oc2cc(OCC(=O)N(C)C3CCS(=O)(=O)C3)c(Cl)cc12 (configuration not stated)	-	-	-	-	-	-	.	.	.	.
